Assay results as given in the supplement of paper PMC11732987, “Enantioselective OTUD7B fragment discovery through chemoproteomics screening and high-throughput optimisation” (Communications Chemistry, 2025).

Experiments:
Assay in all cases: log2 ratio of Biotin-Ahx-Ub-VS probe labelling (fragment/DMSO); higher = less target engagement (more negative = stronger competition), active = hit call of the paper (q ≤ 0.05, log2 ratio ≤ -1)
Details in all cases: compound concentration: 200 uM; treatment time: 3 h
USP19 = biological target: T1, USP19 (UniProt O94966)
T1 sequence (whole entry): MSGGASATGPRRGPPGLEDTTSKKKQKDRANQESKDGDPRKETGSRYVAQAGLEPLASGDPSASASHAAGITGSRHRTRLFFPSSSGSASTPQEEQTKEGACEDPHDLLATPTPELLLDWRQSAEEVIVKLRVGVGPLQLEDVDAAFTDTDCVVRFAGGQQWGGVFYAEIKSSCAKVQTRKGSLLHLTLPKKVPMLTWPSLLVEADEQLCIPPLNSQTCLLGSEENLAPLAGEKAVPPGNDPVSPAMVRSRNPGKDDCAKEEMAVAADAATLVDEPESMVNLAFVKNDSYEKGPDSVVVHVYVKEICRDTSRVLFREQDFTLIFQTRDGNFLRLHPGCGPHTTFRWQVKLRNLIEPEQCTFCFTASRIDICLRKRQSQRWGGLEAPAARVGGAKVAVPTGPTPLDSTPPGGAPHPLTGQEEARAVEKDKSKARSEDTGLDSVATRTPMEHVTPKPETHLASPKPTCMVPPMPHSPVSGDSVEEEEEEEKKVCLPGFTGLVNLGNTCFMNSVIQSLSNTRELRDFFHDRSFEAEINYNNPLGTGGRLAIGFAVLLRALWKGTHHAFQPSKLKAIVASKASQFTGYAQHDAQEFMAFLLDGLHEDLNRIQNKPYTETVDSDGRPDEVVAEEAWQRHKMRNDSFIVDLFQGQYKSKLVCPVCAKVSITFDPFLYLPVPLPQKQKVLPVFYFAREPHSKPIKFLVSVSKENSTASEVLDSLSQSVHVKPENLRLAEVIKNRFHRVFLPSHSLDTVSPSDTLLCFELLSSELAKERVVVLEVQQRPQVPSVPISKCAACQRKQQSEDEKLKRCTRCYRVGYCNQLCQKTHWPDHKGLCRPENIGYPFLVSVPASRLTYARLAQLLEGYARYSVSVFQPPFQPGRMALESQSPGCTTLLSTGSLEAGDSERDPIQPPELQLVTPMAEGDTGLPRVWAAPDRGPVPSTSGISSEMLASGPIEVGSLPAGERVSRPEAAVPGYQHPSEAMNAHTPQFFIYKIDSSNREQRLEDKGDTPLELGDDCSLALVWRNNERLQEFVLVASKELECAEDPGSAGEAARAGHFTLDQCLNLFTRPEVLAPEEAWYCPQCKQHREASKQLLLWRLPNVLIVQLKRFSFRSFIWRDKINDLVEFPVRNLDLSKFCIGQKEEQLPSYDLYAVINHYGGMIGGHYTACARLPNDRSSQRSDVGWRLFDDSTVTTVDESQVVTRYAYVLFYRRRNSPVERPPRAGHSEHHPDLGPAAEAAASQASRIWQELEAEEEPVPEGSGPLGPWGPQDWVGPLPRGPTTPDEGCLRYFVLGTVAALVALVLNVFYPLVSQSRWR
Method in brief: (§1)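 HEK293T lysate (495 µg per sample, in Tris/CHAPS/IGEPAL buffer with protease inhibitors) was exposed in triplicate for 3 h to fragment at 200 µM or to vehicle, then to Biotin-Ahx-Ub-VS at 0.5 µM final for 1 h. Labelled DUBs were enriched on NeutrAvidin, digested with LysC and trypsin, and analysed by diaPASEF LC-MS/MS. Spectronaut label-free quantities were normalised to the global median, and values are average log2 ratios of fragment over vehicle from an unpaired t-test. Only proteins with ≥2 unique peptides were used.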

USP22 = biological target: T2, USP22 (UniProt Q9UPT9)
T2 sequence (whole entry): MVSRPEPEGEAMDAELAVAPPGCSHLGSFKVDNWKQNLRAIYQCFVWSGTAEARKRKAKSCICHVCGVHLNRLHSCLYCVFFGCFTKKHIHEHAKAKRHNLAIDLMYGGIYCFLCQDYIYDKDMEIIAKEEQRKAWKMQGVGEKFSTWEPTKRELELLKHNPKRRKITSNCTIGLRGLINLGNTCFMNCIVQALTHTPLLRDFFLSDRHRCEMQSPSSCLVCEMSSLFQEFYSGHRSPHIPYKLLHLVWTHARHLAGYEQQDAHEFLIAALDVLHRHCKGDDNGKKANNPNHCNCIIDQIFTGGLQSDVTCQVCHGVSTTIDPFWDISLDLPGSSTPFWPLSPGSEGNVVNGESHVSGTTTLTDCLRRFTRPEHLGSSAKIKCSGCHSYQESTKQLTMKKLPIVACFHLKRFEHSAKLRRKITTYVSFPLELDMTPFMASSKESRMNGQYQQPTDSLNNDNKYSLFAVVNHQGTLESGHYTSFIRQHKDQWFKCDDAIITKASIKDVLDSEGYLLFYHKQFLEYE
Method in brief: as §1

USP24 = USP24 (UniProt Q9UPU5)
Method in brief: as §1

USP25 = biological target: T3, USP25 (UniProt Q9UHP3)
T3 sequence (whole entry): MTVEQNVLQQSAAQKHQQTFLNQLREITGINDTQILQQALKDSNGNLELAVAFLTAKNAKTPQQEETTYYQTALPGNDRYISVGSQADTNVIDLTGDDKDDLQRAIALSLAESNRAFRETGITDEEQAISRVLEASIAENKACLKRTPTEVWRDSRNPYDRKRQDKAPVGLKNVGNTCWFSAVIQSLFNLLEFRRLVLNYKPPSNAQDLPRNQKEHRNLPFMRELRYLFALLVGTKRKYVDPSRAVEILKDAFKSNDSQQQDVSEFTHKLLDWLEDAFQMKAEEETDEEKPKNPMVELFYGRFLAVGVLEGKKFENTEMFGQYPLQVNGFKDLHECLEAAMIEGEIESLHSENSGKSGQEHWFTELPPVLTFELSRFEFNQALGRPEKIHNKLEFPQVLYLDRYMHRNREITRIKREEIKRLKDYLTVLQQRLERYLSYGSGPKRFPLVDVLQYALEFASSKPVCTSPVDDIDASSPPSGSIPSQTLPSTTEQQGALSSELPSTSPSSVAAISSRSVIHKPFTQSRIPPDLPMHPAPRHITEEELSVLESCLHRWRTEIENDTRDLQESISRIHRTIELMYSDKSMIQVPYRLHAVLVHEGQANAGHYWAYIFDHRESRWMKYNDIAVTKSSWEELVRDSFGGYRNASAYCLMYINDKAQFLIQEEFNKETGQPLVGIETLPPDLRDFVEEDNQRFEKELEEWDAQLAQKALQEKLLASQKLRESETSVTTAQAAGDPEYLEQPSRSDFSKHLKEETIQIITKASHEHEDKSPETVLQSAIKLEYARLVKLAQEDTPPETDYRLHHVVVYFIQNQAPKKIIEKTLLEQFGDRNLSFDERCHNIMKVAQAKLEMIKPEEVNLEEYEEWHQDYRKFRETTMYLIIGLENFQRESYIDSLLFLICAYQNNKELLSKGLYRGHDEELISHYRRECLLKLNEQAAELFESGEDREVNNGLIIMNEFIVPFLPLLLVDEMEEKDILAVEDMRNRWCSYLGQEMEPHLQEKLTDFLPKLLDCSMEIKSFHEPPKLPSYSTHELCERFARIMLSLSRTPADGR
Method in brief: as §1

USP28 = biological target: T4, USP28 (UniProt Q96RU2)
T4 sequence (whole entry): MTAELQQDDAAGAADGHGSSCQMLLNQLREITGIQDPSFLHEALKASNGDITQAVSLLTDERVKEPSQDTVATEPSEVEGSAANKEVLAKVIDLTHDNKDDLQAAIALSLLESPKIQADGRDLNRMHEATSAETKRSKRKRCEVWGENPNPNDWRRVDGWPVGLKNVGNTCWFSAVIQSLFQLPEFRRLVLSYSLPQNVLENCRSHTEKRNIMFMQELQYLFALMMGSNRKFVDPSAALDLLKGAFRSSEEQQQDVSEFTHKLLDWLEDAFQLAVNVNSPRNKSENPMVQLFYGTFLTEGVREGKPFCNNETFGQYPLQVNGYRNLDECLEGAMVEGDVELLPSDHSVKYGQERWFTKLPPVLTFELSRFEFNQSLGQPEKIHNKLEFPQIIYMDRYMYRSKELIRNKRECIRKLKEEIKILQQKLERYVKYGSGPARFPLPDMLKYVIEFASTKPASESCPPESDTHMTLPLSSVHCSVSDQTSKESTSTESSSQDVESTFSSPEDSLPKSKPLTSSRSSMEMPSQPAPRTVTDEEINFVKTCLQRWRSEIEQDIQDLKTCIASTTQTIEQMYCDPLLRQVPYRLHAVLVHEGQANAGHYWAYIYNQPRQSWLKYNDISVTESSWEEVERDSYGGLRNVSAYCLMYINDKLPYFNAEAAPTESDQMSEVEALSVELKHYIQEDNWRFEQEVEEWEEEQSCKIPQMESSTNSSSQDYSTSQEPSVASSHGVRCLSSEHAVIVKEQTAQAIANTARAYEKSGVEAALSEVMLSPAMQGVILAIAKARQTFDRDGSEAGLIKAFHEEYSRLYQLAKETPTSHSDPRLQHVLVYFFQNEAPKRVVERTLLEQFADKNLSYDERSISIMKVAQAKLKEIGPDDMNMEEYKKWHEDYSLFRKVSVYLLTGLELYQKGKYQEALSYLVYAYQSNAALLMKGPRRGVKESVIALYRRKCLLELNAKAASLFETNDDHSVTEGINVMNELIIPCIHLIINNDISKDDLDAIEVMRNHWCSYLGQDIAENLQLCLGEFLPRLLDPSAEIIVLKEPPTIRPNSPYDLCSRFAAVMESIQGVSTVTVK
Method in brief: as §1

Measured: log2 ratio of Biotin-Ahx-Ub-VS probe labelling

USP24, sequence (Q9UPU5 whole entry): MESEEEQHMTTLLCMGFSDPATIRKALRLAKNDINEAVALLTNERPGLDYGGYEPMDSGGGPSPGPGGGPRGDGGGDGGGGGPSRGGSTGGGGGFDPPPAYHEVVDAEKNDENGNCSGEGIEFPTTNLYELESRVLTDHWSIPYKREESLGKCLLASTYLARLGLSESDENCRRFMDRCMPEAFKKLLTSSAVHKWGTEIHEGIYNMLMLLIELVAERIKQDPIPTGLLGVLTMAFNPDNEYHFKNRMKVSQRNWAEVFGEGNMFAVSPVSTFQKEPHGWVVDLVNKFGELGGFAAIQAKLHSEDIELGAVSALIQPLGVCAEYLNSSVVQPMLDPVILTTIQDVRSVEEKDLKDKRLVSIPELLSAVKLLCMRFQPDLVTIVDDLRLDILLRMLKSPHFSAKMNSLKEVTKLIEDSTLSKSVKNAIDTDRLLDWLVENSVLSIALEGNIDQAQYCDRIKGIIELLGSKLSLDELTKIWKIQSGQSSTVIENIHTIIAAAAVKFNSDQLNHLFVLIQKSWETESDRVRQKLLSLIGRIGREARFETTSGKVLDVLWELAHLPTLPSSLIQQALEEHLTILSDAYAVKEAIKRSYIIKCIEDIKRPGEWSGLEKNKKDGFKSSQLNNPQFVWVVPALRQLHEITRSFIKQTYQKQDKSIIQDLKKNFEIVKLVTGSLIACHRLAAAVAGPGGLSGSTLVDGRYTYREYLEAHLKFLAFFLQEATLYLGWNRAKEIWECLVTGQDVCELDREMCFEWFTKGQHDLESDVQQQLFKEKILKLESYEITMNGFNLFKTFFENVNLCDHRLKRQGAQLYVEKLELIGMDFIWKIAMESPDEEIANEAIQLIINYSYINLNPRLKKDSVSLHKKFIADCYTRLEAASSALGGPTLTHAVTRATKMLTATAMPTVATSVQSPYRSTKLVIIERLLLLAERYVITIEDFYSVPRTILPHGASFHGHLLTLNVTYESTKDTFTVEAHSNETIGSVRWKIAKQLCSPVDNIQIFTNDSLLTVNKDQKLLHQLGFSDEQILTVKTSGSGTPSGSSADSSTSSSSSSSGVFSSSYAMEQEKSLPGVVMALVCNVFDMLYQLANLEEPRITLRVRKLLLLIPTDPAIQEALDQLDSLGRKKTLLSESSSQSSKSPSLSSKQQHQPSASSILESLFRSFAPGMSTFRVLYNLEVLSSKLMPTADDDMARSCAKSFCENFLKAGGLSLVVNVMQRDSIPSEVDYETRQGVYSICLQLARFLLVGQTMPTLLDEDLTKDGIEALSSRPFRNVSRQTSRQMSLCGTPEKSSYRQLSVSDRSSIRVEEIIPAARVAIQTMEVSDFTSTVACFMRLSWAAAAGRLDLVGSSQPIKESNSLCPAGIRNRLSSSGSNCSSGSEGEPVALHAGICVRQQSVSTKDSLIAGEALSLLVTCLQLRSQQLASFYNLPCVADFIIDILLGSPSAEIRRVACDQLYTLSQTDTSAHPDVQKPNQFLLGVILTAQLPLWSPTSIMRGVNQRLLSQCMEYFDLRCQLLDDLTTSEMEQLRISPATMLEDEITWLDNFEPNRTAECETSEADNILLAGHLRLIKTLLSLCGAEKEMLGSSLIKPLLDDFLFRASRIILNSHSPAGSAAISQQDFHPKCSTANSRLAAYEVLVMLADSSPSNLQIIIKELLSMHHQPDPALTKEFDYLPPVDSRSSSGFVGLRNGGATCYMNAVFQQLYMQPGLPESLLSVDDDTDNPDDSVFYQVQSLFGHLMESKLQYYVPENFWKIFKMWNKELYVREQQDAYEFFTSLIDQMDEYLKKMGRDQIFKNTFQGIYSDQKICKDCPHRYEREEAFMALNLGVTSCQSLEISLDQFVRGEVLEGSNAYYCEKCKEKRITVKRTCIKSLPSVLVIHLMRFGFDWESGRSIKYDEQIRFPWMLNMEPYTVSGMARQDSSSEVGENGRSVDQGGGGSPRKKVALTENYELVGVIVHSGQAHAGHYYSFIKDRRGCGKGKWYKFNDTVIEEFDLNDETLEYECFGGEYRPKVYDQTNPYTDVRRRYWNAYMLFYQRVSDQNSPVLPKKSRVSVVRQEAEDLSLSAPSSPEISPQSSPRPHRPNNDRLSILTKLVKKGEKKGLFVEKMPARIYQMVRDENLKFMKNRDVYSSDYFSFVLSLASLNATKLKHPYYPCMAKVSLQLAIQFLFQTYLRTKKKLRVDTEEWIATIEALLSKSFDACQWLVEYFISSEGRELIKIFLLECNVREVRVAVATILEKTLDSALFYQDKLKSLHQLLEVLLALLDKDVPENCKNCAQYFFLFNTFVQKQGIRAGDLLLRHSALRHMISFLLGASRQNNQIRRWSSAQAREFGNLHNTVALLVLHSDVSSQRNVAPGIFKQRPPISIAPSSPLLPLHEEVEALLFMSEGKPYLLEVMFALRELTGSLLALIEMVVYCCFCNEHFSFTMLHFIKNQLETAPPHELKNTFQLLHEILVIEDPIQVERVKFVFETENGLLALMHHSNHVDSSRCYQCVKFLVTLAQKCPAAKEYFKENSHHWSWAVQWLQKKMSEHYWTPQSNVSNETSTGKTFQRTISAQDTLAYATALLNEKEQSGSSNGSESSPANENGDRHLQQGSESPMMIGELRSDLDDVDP

O=C(CCl)NCc1ccc(N2CCOCC2)nc1
inactive: USP19 -0.163 | USP22 -0.181 | USP24 -0.312 | USP25 -0.432 | USP28 -0.485
